# Laboratory results published in PubChem BioAssay.
# Inconclusive results are not listed. The source made the active and inactive calls.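 The calls were made as follows, unless noted: active = GFP response above 150% of the DMSO control; inconclusive = fewer than 70 events counted in any yeast strain; inactive = the rest.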
# How the values were obtained:
# [1] = rapamycin-like changes in RPL19A-GFP expression – cell-based, S. cerevisiae, multiplex flow cytometry, primary screen (AID 1862; in the data active = percent of DMSO control GFP below about 86%;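 also: lower values mimic rapamycin by blocking the RPL19A rise seen in DMSO cells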); conditions: S. cerevisiae RPL19A-GFP strain, flow cytometry fluorescence, 3 h; at 10 µM; stronger effect = lower value
# [2] = TOR pathway GLN3 branch reporter MEP2-GFP changes – S. cerevisiae, multiplex flow cytometry, primary screen (AID 1867;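 active = GFP response, as percent of the DMSO control, above the screen-wide mean plus 3 SD, about 139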;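 also: median GFP channel fluorescence of barcode-gated MEP2-GFP cells measured by flow cytometry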); conditions: S. cerevisiae MEP2-GFP strain, 3 h, at 10 µM, stronger effect = higher value, 100% means same as DMSO wells
# [3] = TOR pathway RTG branch CIT2 reporter changes – S. cerevisiae, GFP fusion, multiplex flow cytometry, primary screen (AID 1870;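 active = percent response above a set limit, the screen-wide mean plus 3 SD, cut at about 130% in these data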;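 also: barcoded CIT2-GFP strain pooled with four other GFP strains with rapamycin as positive control; median GFP fluorescence per well over plate mean of DMSO wells so 100% = DMSO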); conditions: S. cerevisiae CIT2-GFP expression, 3 h, at 10 µM, stronger effect = higher value
# [4] = TOR pathway LAP4-GFP level changes – S. cerevisiae, multiplex flow cytometry, primary screen (AID 1873;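 active = GFP signal, as percent of the solvent control, above the screen mean plus 3 SD, about 149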); conditions: S. cerevisiae LAP4-GFP expression, 3 h, at 10 µM, stronger effect = higher value
# [5] = reduced mouse 2C T cell binding to pMHC/ICAM-1 vesicles – MLPCN validation set, flow cytometry, LFA-1/ICAM-1 modulator project, pilot screen (AID 2523;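 active = response below a set limit, under 55% cells CD8-positive and vesicle-bound, and CD8 cells' 90th-percentile brightness under 279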;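 as to vesicle binding response: mean PE anti-B7-1 fluorescence of CD8+ cells relative to row control; 100% = QL9-loaded vesicles with DMSO vehicle in the same plate row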); conditions: 2C mouse CD8+ T cells, at 7 µM, stronger effect = lower value; double positive events: measured here: CD8+/vesicle+ event percentage
# [6] = molecular target: Integrin beta-1 (Homo sapiens) + Integrin alpha-4 (Homo sapiens) (UniProt P13612+P05556); test: alpha4beta1 integrin LIBS antibody binding reduction – U937 cells, HUTS-21 mAb, flow cytometry, validation set, VLA-4 allosteric modulator project, pilot screen (AID 2674;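 active = inhibition above 50%, about 3 SD of the validation set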;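 also: antibody binding induced by the VLA-4 ligand LDV present at three times its Kd; 0% = LDV ligand with antibody and no compound and 100% = antibody without LDV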); conditions: HUTS-21 LIBS mAb binding, at 6.7 µM, stronger effect = higher value, binding induced by LDV ligand
# Sequence of Integrin beta-1 (Homo sapiens) + Integrin alpha-4 (Homo sapiens) (P05556 whole entry, looked up): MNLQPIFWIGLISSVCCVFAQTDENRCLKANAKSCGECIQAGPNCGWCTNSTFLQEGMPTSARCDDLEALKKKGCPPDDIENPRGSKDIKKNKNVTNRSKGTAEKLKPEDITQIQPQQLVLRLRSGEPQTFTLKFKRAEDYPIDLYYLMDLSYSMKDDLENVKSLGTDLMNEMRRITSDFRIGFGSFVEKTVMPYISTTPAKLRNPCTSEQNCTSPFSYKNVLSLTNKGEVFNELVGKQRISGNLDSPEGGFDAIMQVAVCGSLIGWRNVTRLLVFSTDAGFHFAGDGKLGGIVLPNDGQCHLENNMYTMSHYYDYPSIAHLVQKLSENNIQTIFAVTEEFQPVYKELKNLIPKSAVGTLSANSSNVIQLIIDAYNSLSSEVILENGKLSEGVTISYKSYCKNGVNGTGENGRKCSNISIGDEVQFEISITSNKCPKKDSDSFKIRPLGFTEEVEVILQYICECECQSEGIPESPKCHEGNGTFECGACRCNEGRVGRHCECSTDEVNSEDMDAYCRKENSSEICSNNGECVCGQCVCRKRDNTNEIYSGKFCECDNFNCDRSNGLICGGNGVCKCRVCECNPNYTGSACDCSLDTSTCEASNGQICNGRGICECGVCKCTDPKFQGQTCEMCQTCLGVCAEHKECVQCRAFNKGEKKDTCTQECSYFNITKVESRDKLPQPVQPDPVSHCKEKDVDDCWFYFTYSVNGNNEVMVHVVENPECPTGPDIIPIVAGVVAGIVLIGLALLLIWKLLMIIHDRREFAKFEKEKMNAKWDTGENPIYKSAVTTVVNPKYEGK
# Sequence of Integrin beta-1 (Homo sapiens) + Integrin alpha-4 (Homo sapiens) (P13612 whole entry, looked up): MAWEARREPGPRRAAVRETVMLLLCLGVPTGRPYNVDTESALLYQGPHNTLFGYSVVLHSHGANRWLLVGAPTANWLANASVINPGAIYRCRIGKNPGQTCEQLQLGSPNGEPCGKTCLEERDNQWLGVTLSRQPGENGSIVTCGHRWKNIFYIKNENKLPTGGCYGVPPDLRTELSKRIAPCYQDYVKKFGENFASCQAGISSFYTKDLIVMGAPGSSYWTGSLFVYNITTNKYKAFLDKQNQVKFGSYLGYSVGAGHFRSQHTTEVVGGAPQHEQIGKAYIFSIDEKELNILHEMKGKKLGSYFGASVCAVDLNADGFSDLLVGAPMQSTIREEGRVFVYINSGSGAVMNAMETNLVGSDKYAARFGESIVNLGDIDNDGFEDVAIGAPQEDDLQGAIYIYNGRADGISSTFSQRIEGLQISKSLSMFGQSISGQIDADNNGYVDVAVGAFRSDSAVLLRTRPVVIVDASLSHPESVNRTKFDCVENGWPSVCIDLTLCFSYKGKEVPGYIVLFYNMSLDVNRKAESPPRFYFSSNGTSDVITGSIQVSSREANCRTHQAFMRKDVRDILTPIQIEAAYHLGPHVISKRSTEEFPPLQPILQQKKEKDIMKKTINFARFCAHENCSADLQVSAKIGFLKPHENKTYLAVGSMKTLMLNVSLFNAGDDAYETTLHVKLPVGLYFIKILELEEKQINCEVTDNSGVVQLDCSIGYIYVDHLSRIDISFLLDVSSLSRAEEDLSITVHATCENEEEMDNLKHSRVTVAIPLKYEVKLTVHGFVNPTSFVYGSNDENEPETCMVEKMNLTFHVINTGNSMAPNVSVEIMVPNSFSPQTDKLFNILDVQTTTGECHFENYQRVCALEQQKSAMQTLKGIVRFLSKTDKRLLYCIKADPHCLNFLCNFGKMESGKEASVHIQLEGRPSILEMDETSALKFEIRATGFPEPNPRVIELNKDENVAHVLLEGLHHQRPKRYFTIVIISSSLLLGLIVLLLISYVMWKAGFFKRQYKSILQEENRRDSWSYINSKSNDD
# [7] = calorie-restriction mimetic ROS inhibitors, yeast – validation compound set, pilot screen (AID 2706;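 active = superoxide response below 65% of plate, a cut near 3 SD across the whole screen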;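 also: yeast exposed to compound for one week at 30 degrees C before staining; 100% = mean of all compound wells on the same plate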); conditions: S. cerevisiae aging, superoxide DHE fluorescence; at 10 µM, stronger effect = lower value
# [8] = molecular target: Beta-adrenergic receptor kinase 1 (Homo sapiens) (UniProt P25098); test: GRK2 binders displacing RNA aptamer, biochemical, validation, human GRK2, bead flow cytometry (AID 488806;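 active = aptamer binding inhibition above 30%, about 3 SD of noise from non-fluorescent compounds; inactive = inhibition at or below 30%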); conditions: bead-bound GRK2, FAM-aptamer displacement, at 10 µM, stronger effect = higher value
# Sequence of Beta-adrenergic receptor kinase 1 (Homo sapiens) (P25098 whole entry, looked up): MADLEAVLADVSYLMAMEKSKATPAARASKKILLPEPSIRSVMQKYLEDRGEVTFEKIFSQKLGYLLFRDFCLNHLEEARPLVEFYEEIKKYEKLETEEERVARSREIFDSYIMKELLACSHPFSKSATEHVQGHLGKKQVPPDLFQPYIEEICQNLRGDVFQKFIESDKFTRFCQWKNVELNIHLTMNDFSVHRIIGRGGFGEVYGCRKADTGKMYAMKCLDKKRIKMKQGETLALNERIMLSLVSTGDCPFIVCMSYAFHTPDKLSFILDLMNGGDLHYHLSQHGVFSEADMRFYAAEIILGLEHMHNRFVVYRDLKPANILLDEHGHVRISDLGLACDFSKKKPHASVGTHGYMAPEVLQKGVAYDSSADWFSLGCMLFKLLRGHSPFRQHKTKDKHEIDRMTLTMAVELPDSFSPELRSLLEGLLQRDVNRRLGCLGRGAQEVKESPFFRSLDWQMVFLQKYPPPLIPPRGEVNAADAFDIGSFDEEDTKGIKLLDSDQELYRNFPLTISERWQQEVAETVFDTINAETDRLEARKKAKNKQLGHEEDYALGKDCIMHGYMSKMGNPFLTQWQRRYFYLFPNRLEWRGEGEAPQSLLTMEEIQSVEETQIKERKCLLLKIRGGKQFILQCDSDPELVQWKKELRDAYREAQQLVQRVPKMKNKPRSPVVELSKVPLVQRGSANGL
# [9] = molecular target: Beta-2 adrenergic receptor (Homo sapiens) (UniProt P07550); test: agonist-induced loss of surface beta2AR – cell-based, FAP fluorogen, flow cytometry, validation set, pilot screen (AID 504459;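 active = percent response above 42, roughly 3 SD of non-fluorescent test compounds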;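 also: agonist-driven loss of surface beta2AR via internalization measured by FAP dye flow cytometry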); conditions: Am2.2-beta2AR cells, at 10 µM, stronger effect = higher value
# Sequence of Beta-2 adrenergic receptor (Homo sapiens) (P07550 whole entry, looked up): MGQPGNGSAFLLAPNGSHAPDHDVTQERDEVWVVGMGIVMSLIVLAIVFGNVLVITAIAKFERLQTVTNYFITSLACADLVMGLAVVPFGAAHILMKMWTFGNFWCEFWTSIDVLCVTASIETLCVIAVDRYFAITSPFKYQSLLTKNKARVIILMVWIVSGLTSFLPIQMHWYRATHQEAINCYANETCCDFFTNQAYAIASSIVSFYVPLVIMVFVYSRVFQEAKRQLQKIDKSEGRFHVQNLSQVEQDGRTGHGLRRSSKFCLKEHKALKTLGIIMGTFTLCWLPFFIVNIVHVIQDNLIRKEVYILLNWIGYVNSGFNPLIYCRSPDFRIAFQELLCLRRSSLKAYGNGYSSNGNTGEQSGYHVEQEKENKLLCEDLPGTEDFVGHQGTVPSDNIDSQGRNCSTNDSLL
# [10] = molecular target: AP-2 complex subunit beta (Homo sapiens) (UniProt P63010); test: beta-arrestin/AP2 interaction blockers – biochemical, validation set, GST-AP2 beads, flow cytometry, pilot screen (AID 504541;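 active = inhibition above 54%, about 3 SD of non-fluorescent compounds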;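 also: AP2 carries R879A mutation and is captured from E. coli lysate; bead-bound FITC arrestin peptide fluorescence measuring arrestin peptide binding to AP2; 0% = DMSO wells and 100% = excess unlabeled arrestin peptide control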); conditions: FITC arrestin peptide, at 10 µM, stronger effect = higher value, AP2 beta2 appendage fragment, R879A mutant
# Sequence of AP-2 complex subunit beta (Homo sapiens) (P63010 whole entry, looked up, the tested form may be a part, one chain of several): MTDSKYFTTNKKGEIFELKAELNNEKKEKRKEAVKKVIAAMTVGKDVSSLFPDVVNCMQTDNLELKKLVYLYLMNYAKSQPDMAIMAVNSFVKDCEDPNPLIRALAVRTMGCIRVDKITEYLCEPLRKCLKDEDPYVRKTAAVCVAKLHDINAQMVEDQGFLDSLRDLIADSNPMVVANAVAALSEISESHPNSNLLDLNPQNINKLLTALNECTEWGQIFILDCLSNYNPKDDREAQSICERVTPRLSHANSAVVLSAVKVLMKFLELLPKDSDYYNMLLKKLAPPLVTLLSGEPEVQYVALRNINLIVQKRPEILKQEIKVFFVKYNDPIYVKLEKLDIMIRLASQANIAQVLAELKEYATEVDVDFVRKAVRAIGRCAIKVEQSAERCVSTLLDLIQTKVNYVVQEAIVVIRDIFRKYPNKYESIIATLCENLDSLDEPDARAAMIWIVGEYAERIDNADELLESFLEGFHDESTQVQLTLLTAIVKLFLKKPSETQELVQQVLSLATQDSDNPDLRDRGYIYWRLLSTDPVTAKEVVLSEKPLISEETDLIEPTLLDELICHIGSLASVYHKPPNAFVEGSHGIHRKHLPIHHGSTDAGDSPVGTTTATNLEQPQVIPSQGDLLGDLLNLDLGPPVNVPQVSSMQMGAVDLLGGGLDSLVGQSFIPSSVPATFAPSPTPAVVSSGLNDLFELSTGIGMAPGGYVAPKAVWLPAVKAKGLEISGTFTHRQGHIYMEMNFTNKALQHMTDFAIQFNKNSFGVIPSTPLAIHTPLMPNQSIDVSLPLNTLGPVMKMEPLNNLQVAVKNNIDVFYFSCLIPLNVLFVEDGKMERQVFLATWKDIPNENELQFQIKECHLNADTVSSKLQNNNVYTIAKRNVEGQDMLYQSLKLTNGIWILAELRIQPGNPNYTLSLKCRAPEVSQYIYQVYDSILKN
# [11] = cytosolic pH regulators acting via V-ATPase – S. cerevisiae, pHLuorin, HTS validation (AID 504600; in the data active = response above about 15%;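 also: plate controls were DMSO for no effect and reference compound for full effect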); conditions: V-ATPase proton transport, at 10 µM, stronger effect = higher value
# [12] = tested on: anti-desmoglein-3 scFv antibody binding to human DSG3; test: blockers of pathogenic pemphigus antibody–desmoglein-3 binding – biochemical, validation compound set, bead-based, flow cytometry, pilot screen (AID 588368;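 active = binding below the plate cutoff, the plate median minus 3 SD, with a reading above zero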;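 also: signal is the median channel fluorescence of bead-bound GFP antibody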); conditions: Protein G beads, DSG3-Fc, scFv-GFP binding, at 10 µM, stronger effect = lower value
# [13] = Nile Red efflux blockade in pump-expressing yeast – validation compound set, multiplex, phenotypic, pilot screen (AID 588506;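 active = efflux inhibition above 0.42, the validation set average plus 4 SD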;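 also: Nile Red retained in cells so higher fluorescence means more efflux inhibition; 0 = negative control wells and 1 = enniatin B 25 µM full block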); conditions: S. cerevisiae pump-expressing triplex, Nile Red efflux flow cytometry; at 10 µM; stronger effect = higher value; the pumps come from Candida albicans
# [14] = molecular target: ATP-binding cassette sub-family B member 6 (Homo sapiens) (UniProt Q9NP58); test: blockers of ABCB6-driven porphyrin uptake – K562-ABCB6 cells, flow cytometry, validation set, pilot screen (AID 588550;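 active = inhibition above the screen-wide mean plus 3 SD, about 51%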;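 also: 0% = DMSO wells and 100% = benzethonium chloride 70 µM positive control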); conditions: K562-ABCB6 porphyrin accumulation, 1 h, at 10 µM, stronger effect = higher value
# Sequence of ATP-binding cassette sub-family B member 6 (Homo sapiens) (Q9NP58 whole entry, looked up): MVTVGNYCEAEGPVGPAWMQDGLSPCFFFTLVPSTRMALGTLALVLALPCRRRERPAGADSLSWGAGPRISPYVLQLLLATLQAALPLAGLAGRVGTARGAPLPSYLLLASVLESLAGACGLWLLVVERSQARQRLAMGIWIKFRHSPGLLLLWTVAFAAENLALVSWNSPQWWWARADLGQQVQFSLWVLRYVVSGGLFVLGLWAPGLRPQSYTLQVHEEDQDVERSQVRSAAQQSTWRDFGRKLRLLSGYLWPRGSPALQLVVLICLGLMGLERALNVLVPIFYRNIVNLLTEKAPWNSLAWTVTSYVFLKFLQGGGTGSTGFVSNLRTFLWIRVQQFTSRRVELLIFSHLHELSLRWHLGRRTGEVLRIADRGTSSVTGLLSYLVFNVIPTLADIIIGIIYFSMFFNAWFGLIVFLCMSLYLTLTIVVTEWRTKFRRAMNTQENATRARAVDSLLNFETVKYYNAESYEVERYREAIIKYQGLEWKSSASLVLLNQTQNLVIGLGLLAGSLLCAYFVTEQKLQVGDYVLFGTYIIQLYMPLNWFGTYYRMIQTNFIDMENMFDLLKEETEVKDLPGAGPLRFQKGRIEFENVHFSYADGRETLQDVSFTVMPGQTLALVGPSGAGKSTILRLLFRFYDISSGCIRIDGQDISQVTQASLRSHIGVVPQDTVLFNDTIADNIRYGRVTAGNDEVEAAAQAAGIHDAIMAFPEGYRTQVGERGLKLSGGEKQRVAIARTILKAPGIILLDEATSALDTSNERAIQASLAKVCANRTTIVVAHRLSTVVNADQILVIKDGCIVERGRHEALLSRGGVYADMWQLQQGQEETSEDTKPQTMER
# [15] = AML differentiation inducers, ER-HoxA9 marrow cells – cell-based, GFP/MAC1 double positive, flow cytometry, validation set, primary screen (AID 588685;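 active = differentiation response of at least 50%, scaled between solvent and reference control, from cells with both markers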;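 also: compound exposure lasts four days before antibody staining and flow analysis; 0% = DMSO wells and 100% = 5 µM fulvestrant positive control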); conditions: stronger effect = higher value, normalized: vehicle 0, fulvestrant 100
# [16] = hit retest on RPL19A-GFP reporter strain – cell-based, S. cerevisiae, flow cytometry, cherry picks, mother/daughter gates, confirmation (AID 2270;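 active = GFP response below 50% of the DMSO control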); conditions: 3 h, at 10 µM, stronger effect = lower value, 100 = same GFP as DMSO wells
# [17] = yeast TOR pathway reporter LAP4-GFP change – cell-based, cherry picks, flow cytometry, mother/daughter gates, confirmation (AID 2271);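 also: ratio of sample to DMSO plate mean so 100% equals DMSO level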; conditions: S. cerevisiae LAP4-GFP strain, 3 h, at 10 µM, stronger effect = higher value, 100 means same as DMSO control
# [18] = TOR pathway reporter MEP2-GFP, retest of hits – S. cerevisiae, flow cytometry GFP, cherry picks, confirmation (AID 2272;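 active = GFP response above 150% of the DMSO control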;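 also: ratio of well signal to plate DMSO mean so 100% equals DMSO level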); conditions: S. cerevisiae MEP2-GFP strain, 3 h, at 10 µM, stronger effect = higher value
# [19] = TOR pathway CIT2 reporter hit retest – S. cerevisiae, GFP fusion, cherry picks, mother/daughter gates, confirmation (AID 2274;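 active = GFP response above 150% of the DMSO level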); conditions: S. cerevisiae CIT2-GFP strain, flow cytometry, 3 h, at 10 µM, stronger effect = higher value
# [20] = measured here: daughter cell gate
# [21] = measured here: mother cell gate
# [22] = measured here: daughter cell gate response
# [23] = measured here: mother cell gate response
structure (smiles),measurement,setting,value
Cc1ccc(NCCC(=O)c2ccccc2)cc1Cl,percent of DMSO control GFP,[1],86.2% (inactive)
same,GFP response vs DMSO,[2],110% (inactive)
same,percent response of DMSO control,[3],110% (inactive)
same,GFP response vs DMSO,[4],78.7% (inactive)
same,double positive events,[5],63%
same,vesicle binding response,[5],171% (inactive)
same,inhibition,[6],28.8% (inactive)
same,superoxide response (% of plate),[7],99.7% (inactive)
same,aptamer binding inhibition,[8],2% (inactive)
same,response,[9],2.53% (inactive)
same,inhibition,[10],-12.3% (inactive)
same,response,[11],2.25% (inactive)
same,binding (% of control),[12],98% (inactive)
same,efflux inhibition (fraction of control),[13],-0.24 (inactive)
same,inhibition,[14],10% (inactive)
same,differentiation response,[15],-0.82% (inactive)
O=C(COc1ccccc1[N+](=O)[O-])Nc1ccc(NC(=O)c2cc3ccccc3o2)cc1,GFP response vs DMSO,[16],100% (inactive)
same,GFP response vs DMSO,[16]; [20],98.9%
same,GFP response vs DMSO,[16]; [21],99.3%
same,GFP response relative to DMSO,[17],88.7% (inactive)
same,GFP response relative to DMSO,[17]; [22],92%
same,GFP response relative to DMSO,[17]; [23],88.9%
same,GFP response vs DMSO,[18],103% (inactive)
same,"GFP response, % of DMSO",[19],92.2% (inactive)
same,"GFP response, % of DMSO",[19]; [20],92.1%
same,"GFP response, % of DMSO",[19]; [21],91.8%
O=c1[nH]c(CN2CCCCC2)nc2c1C1(CCCCC1)Cc1ccccc1-2,GFP response vs DMSO,[16],100% (inactive)
same,GFP response vs DMSO,[16]; [20],100%
same,GFP response vs DMSO,[16]; [21],100%
same,GFP response relative to DMSO,[17],98.7% (inactive)
same,GFP response relative to DMSO,[17]; [22],98.7%
same,GFP response relative to DMSO,[17]; [23],101%
same,GFP response vs DMSO,[18],100% (inactive)
same,"GFP response, % of DMSO",[19],99.1% (inactive)
same,"GFP response, % of DMSO",[19]; [20],96.5%
same,"GFP response, % of DMSO",[19]; [21],98.7%
O=C1CC(Sc2ncccn2)C(=O)N1c1ccccc1C(F)(F)F (stereo unspecified),GFP response vs DMSO,[16],100% (inactive)
same,GFP response vs DMSO,[16]; [20],100%
same,GFP response vs DMSO,[16]; [21],100%
same,GFP response relative to DMSO,[17],98.7% (inactive)
same,GFP response relative to DMSO,[17]; [22],102%
same,GFP response relative to DMSO,[17]; [23],99.3%
same,GFP response vs DMSO,[18],100% (inactive)
same,"GFP response, % of DMSO",[19],96.5% (inactive)
same,"GFP response, % of DMSO",[19]; [20],96.5%
same,"GFP response, % of DMSO",[19]; [21],97.7%
